SENP8 block-1 – inhibitors of human SENP8 protease; inhibition, % at 20 µM; AID 602440; 360,000 tested, 0.64% active; Q96LD8; recombinant SENP8, Nedd8 substrate fluorescence; in the data active = inhibition mostly above about 40%, no sharp cut-off; inactive = mostly below about 27%
Target sequence (Q96LD8 whole entry, looked up): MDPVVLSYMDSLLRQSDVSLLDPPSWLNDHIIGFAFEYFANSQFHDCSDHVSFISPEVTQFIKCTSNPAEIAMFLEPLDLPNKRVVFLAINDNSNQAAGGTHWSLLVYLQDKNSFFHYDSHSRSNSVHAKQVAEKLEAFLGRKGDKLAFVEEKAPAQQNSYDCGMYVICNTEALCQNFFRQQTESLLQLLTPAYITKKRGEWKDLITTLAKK
C8 TRAIL sens – sensitizes caspase-8 expressing cells to TRAIL | AID 624354 | inhibition (viability loss, TRAIL sensitization), % at 10 µM | 360,000 tested, 1% active | NB7+C8 cells + TRAIL, ATPlite viability luminescence;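 active = compounds causing at least 50% loss of cell viability in the single-dose screen, relative to plate controls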
SENP8 block-2 – SENP8 protease inhibition; Q96LD8; inhibition, % at 10 µM; purified SENP8, Z-RLRGG-aminoluciferin cleavage, luminescence; AID 2540; 330,000 tested, 1.2% active; in the data active = inhibition above about 50%
PPC-1+TRAIL kill – compounds killing PPC-1 cancer cells with TRAIL present (potentiator screen, no TRAIL-free arm); PPC-1 cells + TRAIL, ATPLite viability luminescence; 220,000 tested, 0.41% active; cell killing (% activity), % at 4 µM or 5 µM;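 active = cell killing above 50% in the first pass at 4 µM, then a duplicate retest at 5 µM averaging 50% or more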;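 also: plate controls were cells with TRAIL plus DMSO for no effect and medium-only wells lacking cells for full effect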
SENP7 block – SENP7 protease inhibition. Q9BQF6. recombinant SENP7, Z-RLRGG-aminoluciferin luminescence, 40 min. inhibition, % at 5 µM. 330,000 tested, 1.5% active. AID 434973;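 active = inhibition above about 50% at the single test dose, limit read from the data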;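 also: plate controls were DMSO with enzyme for no effect and no enzyme buffer wells for full effect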
SENP6 inh – inhibitors of human SENP6 protease. Recombinant SENP6 catalytic domain, aminoluciferin luminescence. inhibition, % at 10 µM. 330,000 tested, 1.8% active. AID 2599;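 active = inhibition above about 50% at the single tested dose, limit read from the data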;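 also: plate controls were DMSO wells with enzyme for no effect and DMSO wells lacking enzyme for full effect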
* = called active by the depositor; nt = not tested or not shown; ! = not confirmed by another sample. This is a sample that favours compounds with a hit; in the whole collection about 3% have one here.

SMILES	SENP8 block-1	C8 TRAIL sens	SENP8 block-2	PPC-1+TRAIL kill	SENP7 block	SENP6 inh
CCCc1cc(=O)[nH]c(SCC(=O)Nc2cc(S(=O)(=O)N3CCCCC3)ccc2Cl)n1	-4	42	nt	nt	nt	nt
COc1ccccc1OCCNC(=O)c1ccc2c(c1)OCCO2	8	52*	-15	nt	-10	-6
Cc1ccccc1NC(=O)Nc1ccccc1C(=O)NCc1ccccc1	-142	-12	4	13	4	10
CCOc1ccc(C(=O)Nc2nnc(SCC(=O)NCC3CCCO3)s2)cc1 (stereo unspecified)	-30	92*	18	nt	47	10
Cc1cc(SCC(=O)N/N=C/c2ccc(O)c(O)c2O)c(C)cc1Br	35*	-2	-3	15	3	1
COc1ccccc1C(=O)Nc1nnc(-c2ccc(F)cc2)s1	-135	21	23	nt	33	30
O=C(N=Nc1c(O)n(Cc2ccccc2)c2ccccc12)c1ccncc1	42*	-2	-12	3	7	26
Cn1cnc([N+](=O)[O-])c1Sc1nc(N)nc2c1ncn2C1OC(CO)C(O)C1O (stereo unspecified)	14	71*	nt	nt	nt	nt
CC(=O)Nc1ccc(NC(=O)Nc2ccccc2C)cc1	27	-2	-2	23	16	15
Nc1ncnc2c1ncn2[C@@H]1O[C@H](C(=O)NS(=O)(=O)c2cccs2)[C@@H](O)[C@H]1O	35	-28	nt	nt	nt	nt
O=C(N/N=C/c1ccc2c(c1)OCO2)c1ccc2c(c1)OCO2	-70	40	0	nt	10	8
O=C(O)CCc1nn2cc(-c3ccccc3)nc2[nH]c1=O	-416	7	-12	43	-6	-13
CCOc1cccc2sc(N(CCCN(C)C)C(=O)c3ccc(S(=O)(=O)N(C)Cc4ccccc4)cc3)nc12	12	51*	5	nt	1	2
CCOc1ccccc1N1CCN(C(=O)c2ccccc2)CC1	18	-7	0	25	7	-8
CC(C)(CNC(=O)c1ccc([N+](=O)[O-])c(Cl)c1)CNC(=O)c1ccc([N+](=O)[O-])c(Cl)c1	19	53*	4	28	5	-7
O=C(Cn1ncc(Cl)c(Cl)c1=O)NC1CCCCC1	2	96*	1	nt	2	0
CC(=O)N(c1ccccc1)C1CCCC1	13	0	-11	9	5	-7
C[C@H]1CN=C(Nc2ccccc2)N1CCc1ccccc1	9	-10	-1	nt	-3	0
FC(F)(F)c1cc(CCN2CCNC[C@@H]2CC2CCCCC2)cc(C(F)(F)F)c1	12	67*	-37	nt	-7	-49
O=c1[nH]c(Nc2nc3ccccc3o2)nc2c1CCCC2	-34	55*	22	49	0	35
Cc1cccc(N=Nc2c(C)[nH]n(C(N)=S)c2=O)c1C	nt	nt	65*	-4	39	77*
CCN(Cc1ccccc1)S(=O)(=O)c1ccc(C(=O)N(CCCN(C)C)c2nc3cc(C)cc(C)c3s2)cc1	14	75*	-4	nt	1	-8
Cc1ccnc(Nc2ccc(CCO)cc2)n1	12	-4	nt	nt	nt	nt
CC1CCN(c2nc3ccc(C(=O)NCCCN4CCCCC4)cc3s2)CC1	-1	7	-4	nt	-3	0
O=C1/C(=C\c2ccc(Br)o2)Cc2ccccc21	-43	-1	43	10	22	73*
Cc1c(Cl)cccc1NC(=S)N=Nc1c(O)n(CN2CCOCC2)c2ccccc12	10	-4	-14	53*	-7	2
Cc1cc(NC(=O)c2ccc3c(c2)OCO3)no1	12	51*	-9	19	14	6
COc1ccc(C=NNc2ccc(S(=O)(=O)Nc3ccccc3C(=O)O)cc2[N+](=O)[O-])c(OC)c1	44*	-2	12	nt	0	17
